Bioassay records as filed in PubChem BioAssay.
RORgamma inh = qHTS for inhibitors of ROR gamma transcriptional activity; AID 2551, 2010; 310,000 compounds, 5.4% hits; Drosophila S2 Gal4-RORgamma UAS-luciferase reporter, 20 h; Nuclear receptor ROR-gamma (Mus musculus), P51450; Potency, µM (titrated, usually from 53.6 µM), most hits filed as inhibitors; note: nearly all actives have a fitted effect of over 60% in size
Target sequence (P51450 whole entry, looked up, the tested form may be a part): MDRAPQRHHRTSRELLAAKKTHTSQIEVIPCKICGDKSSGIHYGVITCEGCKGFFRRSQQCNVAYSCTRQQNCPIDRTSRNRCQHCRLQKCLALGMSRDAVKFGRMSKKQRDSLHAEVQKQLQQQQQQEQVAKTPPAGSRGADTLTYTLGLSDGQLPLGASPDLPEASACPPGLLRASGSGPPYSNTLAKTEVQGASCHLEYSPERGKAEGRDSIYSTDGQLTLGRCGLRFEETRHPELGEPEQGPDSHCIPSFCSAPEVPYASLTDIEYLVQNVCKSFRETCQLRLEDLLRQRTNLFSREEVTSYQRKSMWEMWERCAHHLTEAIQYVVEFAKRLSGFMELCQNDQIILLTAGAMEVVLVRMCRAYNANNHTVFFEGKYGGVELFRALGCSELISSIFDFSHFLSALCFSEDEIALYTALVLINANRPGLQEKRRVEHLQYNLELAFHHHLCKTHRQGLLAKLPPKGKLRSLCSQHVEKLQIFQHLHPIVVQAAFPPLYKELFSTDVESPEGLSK
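A Gal4/UAS one-hybrid system in insect cells: metallothionein-promoter Gal4–ROR gamma fusion plus Photinus luciferase reporter. Copper sulfate 700 uM final, 20 hr ambient incubation, luminescent detection after 10 min with reagent.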
ATXN2 expr inh = Primary qHTS for Inhibitors of ATXN expression; HEK-293 ATXN2-luciferase reporter, luminescence, 24 h; Potency, µM (series often up to 57 µM), usual class: inhibitors; 360,000 compounds, 0.72% hits; AID 1745845, 2022; note: nearly all actives have a fitted effect of over 55% in size
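ATXN2-luciferase reporter cells (luciferase flanked by upstream and downstream ATXN2 gene portions) were treated 24 h at 37 °C with compounds at up to 57 uM. SteadyGlo luminescence gave expression; GF-AFC fluorescence gave viability.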
HepG2 tox = qHTS for Inhibitors of TGF-b: Cytotox Counterscreen; Potency, µM (top dose mostly 46.1 µM), most hits filed as cytotoxic; 410,000 compounds, 0.76% hits; HepG2 CAGA-GFP viability, ATP luminescence, 18 h; AID 588856, 2011
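HepG2 CAGA-GFP cells (1000/well, DMEM with 1% FBS) received compound, then TGF-beta at 500 pg/mL final, and were incubated 18 hours at 37 degrees C. Viability was read by CellTiter-Glo luminescence. Media-only wells were set as complete cell-killing and DMSO as no toxicity.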
S2 tox = Viability Counterscreen for Primary qHTS for Inhibitors of ATXN expression | AID 651635, 2014 | Potency, µM (highest dose often 56.7 µM), usual class: cytotoxic | 400,000 compounds, 0.49% hits | S2 cells (HEK-293 line with an ATXN2-luciferase reporter) viability, CellTiter-Fluor protease fluorescence, 24 h; note: nearly all actives have a fitted effect of over 40% in size
VP16 counter = VP16 counterscreen qHTS for inhibitors of ROR gamma transcriptional activity; Drosophila S2 Gal4-VP16 UAS-luciferase, luminescence, 20 h; Potency, µM (highest dose often 53.6 µM), usual class: inhibitors; 310,000 compounds, 3.5% hits; AID 2546, 2010;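 note: Gal4-VP16 expression switched on by copper sulfate through the metallothionein promoter; nearly all actives have a fitted effect of over 50% in size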
TGFb SMAD3 inh = qHTS for Inhibitors of TGF-b; HepG2 CAGA-GFP TGF-b/SMAD3 reporter, GFP fluorescence, 18 h; TGF-beta stimulated, 500 pg/mL final; 410,000 compounds, 1.2% hits; Potency, µM (titrated, usually from 46.1 µM), hits mostly inhibitors; note: nearly all actives have a fitted effect of over 65% in size
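Per well, imaged GFP fluorescence of HEPG2 CAGA-GFP cells gives the signal; cells get compound, then TGF-beta (500 pg/mL final), 18 h at 37 degrees C; %Activity versus -TGF-beta and +DMSO controls.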
A number is an active result; [ ] = remark or other dose. An excerpt weighted towards active compounds, which were near 6.3% of everything screened. Calls come from the whole dose curve; as a rule, active = well fitted curve in the direction sought with a large enough effect; inconclusive = small, poorly fitted or top-dose-only effect, or another doubt; inactive = no such curve, though single readings can be large; an effect the other way counts as inactive or inconclusive.

Screening CC(=O)OCC1(C)CN(c2ccccc2)NC1=O (stereo not drawn) returned RORgamma inh 12.6µM, HepG2 tox inactive, S2 tox inactive, VP16 counter inconclusive and TGFb SMAD3 inh inactive.
Cc1ccc(C(=O)Nc2ncc3c(Cl)cccc3n2)cc1 was read as RORgamma inh 3.16µM, ATXN2 expr inh inconclusive, HepG2 tox inactive, S2 tox inactive, VP16 counter 3.98µM and TGFb SMAD3 inh inactive.
Screening Cc1cccc(NC(=S)NC(NC(=O)OCc2ccccc2)C(Cl)(Cl)Cl)c1 (stereo not drawn) returned RORgamma inh 11µM, ATXN2 expr inh inconclusive, HepG2 tox inactive, S2 tox inactive, VP16 counter inconclusive and TGFb SMAD3 inh inconclusive.
`CCOc1ccc(NC2=C(Cl)C(=O)N(C3CCCCC3)C2=O)cc1` gave RORgamma inh inactive, ATXN2 expr inh inactive, HepG2 tox inactive, S2 tox inconclusive, VP16 counter inactive and TGFb SMAD3 inh inactive.
`O=C(/C=C/c1ccco1)NC(=S)Nc1ccccc1N1CCCC1` gave RORgamma inh inconclusive, ATXN2 expr inh inactive, HepG2 tox inactive, S2 tox inactive, VP16 counter inconclusive and TGFb SMAD3 inh inactive.
Cc1ccccc1-c1nn(-c2ccc(F)cc2F)cc1CNCCN(C)C was read as RORgamma inh inconclusive, ATXN2 expr inh inactive, HepG2 tox inactive, S2 tox inactive, VP16 counter inactive and TGFb SMAD3 inh inactive.
N#C/C(=N\Nc1ccc([N+](=O)[O-])cc1)C(N)=S was read as RORgamma inh inconclusive, ATXN2 expr inh inactive, HepG2 tox inactive, S2 tox 22.4µM, VP16 counter 12.6µM and TGFb SMAD3 inh inconclusive.
`CC1=C(C(=O)N(C(C)C)C(C)C)CC(CC(=O)NC2CCCCC2)C(=O)N1Cc1ccc(C(C)(C)C)cc1` (stereo not drawn) gave ATXN2 expr inh inconclusive, HepG2 tox 13µM, S2 tox inconclusive and TGFb SMAD3 inh inconclusive.
Screening CCC1(c2ccc(Cl)cc2)NC(=S)N(c2ccccc2)N1 (stereo not drawn) returned RORgamma inh inconclusive, ATXN2 expr inh inactive, HepG2 tox inactive, S2 tox inactive, VP16 counter inconclusive and TGFb SMAD3 inh inactive.
Screening CC(=O)n1cc(/C=N/NC(=O)c2sc(C)nc2C)c2ccccc21 returned RORgamma inh 14µM, ATXN2 expr inh inactive, HepG2 tox inactive, S2 tox inactive, VP16 counter inconclusive and TGFb SMAD3 inh inactive.
`Cc1[nH]n2c(=O)cc(C(C)C)nc2c1-c1ccccc1` gave RORgamma inh 11µM, ATXN2 expr inh inactive, HepG2 tox inactive, S2 tox inconclusive, VP16 counter inconclusive and TGFb SMAD3 inh inactive.
Cc1ccc(N(CC(=O)NCCSc2ccccc2)S(=O)(=O)c2ccc(F)cc2)cc1 was read as ATXN2 expr inh inactive, HepG2 tox inactive, S2 tox inconclusive and TGFb SMAD3 inh inconclusive.
`COc1cccc(-c2ccc(SCC(=O)NC3CCCC3)nn2)c1` gave RORgamma inh inactive, ATXN2 expr inh inactive, HepG2 tox inactive, S2 tox inactive, VP16 counter inactive and TGFb SMAD3 inh inactive.
Cc1cc(/C=N\NC(=O)COc2cccc3cccnc23)c(C)n1-c1ccccc1 was read as RORgamma inh inactive, ATXN2 expr inh inactive, HepG2 tox inactive, S2 tox inactive, VP16 counter inactive and TGFb SMAD3 inh inconclusive.
`CN1CCN(c2cc3c(c4c2[nH]c2ccccc24)C(=O)CC(C)(C)C3)CC1` gave RORgamma inh inconclusive, ATXN2 expr inh inconclusive, HepG2 tox 11.2µM, S2 tox inconclusive, VP16 counter inconclusive and TGFb SMAD3 inh inconclusive.
Cc1ccc(NC(=O)c2ccc3c(c2)NC(=O)c2ccccc2S3)c(Cl)c1 was read as ATXN2 expr inh inconclusive, HepG2 tox inactive, S2 tox inconclusive and TGFb SMAD3 inh inactive.
Cc1cc(Cl)ccc1OCC(=O)Nc1c(C(=O)c2ccccc2)oc2ccccc12 was read as HepG2 tox inactive and TGFb SMAD3 inh inactive.
Cc1nc(C)c(-c2csc(Nc3ncccc3C)n2)s1 was read as RORgamma inh inactive, HepG2 tox inactive, S2 tox inconclusive, VP16 counter inactive and TGFb SMAD3 inh inactive.
`O=C(CCC(=O)Nc1ccccc1Cl)NNC(=O)C1CCCCC1` gave ATXN2 expr inh inactive, HepG2 tox inactive, S2 tox inactive and TGFb SMAD3 inh inactive.
